Data: PubChem BioAssay AID1159580 (chemical genetic matrix, 2015)
In all, about 5,500 compounds went through this assay and about 2,000 (36%) were called active. Roughly 18% stayed inconclusive and do not appear here. No stated cut-off is given here; in the data, active means normalized growth mostly below about 0.91 (no sharp cut-off); inconclusive means no clear call, values can overlap the other calls; inactive means mostly above about 0.92. The list shows a part of the results.

Test: chemical genetic growth profiling, strain panel (AID 1159580);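 further: tested at 20 µM; growth read once vehicle control cultures reached saturation at 30 °C; 1 = growth at the plate median or of vehicle wells; lower values mean less growth of the strain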
Settings: growth OD
[1] = S. cerevisiae deletion strains, locus YBR229C, strain ROT2, active compounds read low
[2] = S. cerevisiae deletion strains, locus YDL101C, strain DUN1, active compounds read low
[3] = S. cerevisiae deletion strains, locus YJR043C, strain POL32, active compounds read low
[4] = S. cerevisiae deletion strains, locus YJR075W, strain HOC1, active compounds read low
[5] = S. cerevisiae deletion strains, locus YLR039C, strain RIC1, active compounds read low
[6] = S. cerevisiae deletion strains, locus YLR262C, strain YPT6, active compounds read low
[7] = S. cerevisiae deletion strains, locus YMR307W, strain GAS1, active compounds read low

Measured: normalized growth

Cc1ccc(S(=O)(=O)/C(C#N)=N\O)cc1
inactive: S. cerevisiae deletion strains, locus YAL013W, strain DEP1, active compounds read low 0.989 | [1] 0.999 | S. cerevisiae deletion strains, locus YCL061C, strain MRC1, active compounds read low 1.01 | [2] 1.01 | S. cerevisiae deletion strains, locus YDR150W, strain NUM1, active compounds read low 1.02 | S. cerevisiae deletion strains, locus YEL061C, strain CIN8, active compounds read low 0.985 | S. cerevisiae deletion strains, locus YGR078C, strain PAC10, active compounds read low 0.997 | S. cerevisiae deletion strains, locus YGR229C, strain SMI1, active compounds read low 0.988 | S. cerevisiae deletion strains, locus YHR030C, strain SLT2, active compounds read low 0.948 | S. cerevisiae deletion strains, locus YHR087W, strain rtc3, active compounds read low 0.979 | S. cerevisiae deletion strains, locus YJL187C, strain SWE1, active compounds read low 0.987 | [3] 0.977 | [4] 1.03 | [5] 0.98 | S. cerevisiae deletion strains, locus YLR058C, strain SHM2 (second series), active compounds read low 0.997 | S. cerevisiae deletion strains, locus YLR085C, strain ARP6, active compounds read low 1.04 | [6] 0.984 | S. cerevisiae deletion strains, locus YML094W, strain GIM5, active compounds read low 1.02 | S. cerevisiae deletion strains, locus YMR219W, strain ESC1, active compounds read low 1 | S. cerevisiae deletion strains, locus YMR263W, strain SAP30, active compounds read low 0.932 | [7] 1.12 | S. cerevisiae deletion strains, locus YNL153C, strain GIM3, active compounds read low 0.989 | S. cerevisiae deletion strains, locus YNL298W, strain CLA4 (second series), active compounds read low 0.977 | S. cerevisiae deletion strains, locus YNL322C, strain KRE1, active compounds read low 0.993 | S. cerevisiae deletion strains, locus YNR030W, strain Alg12, active compounds read low 0.998 | S. cerevisiae deletion strains, locus YPL055C, strain LGE1, active compounds read low 1.11 | S. cerevisiae deletion strains, locus YPL241C, strain CIN2, active compounds read low 1.02 | S. cerevisiae deletion strains, locus YPR135W, strain CTF4, active compounds read low 0.906 | S. cerevisiae strains, strain wild type, active compounds read low 0.971

C/C=C(\C)C(=O)OC1[C@@H]2C=C3C4CC(=O)O[C@@H](c5ccoc5)[C@]4(C)CCC3[C@@](C)(C2=O)[C@@H](C(O)C(=O)OC)C1(C)C (some centres not stated)
inactive: S. cerevisiae deletion strains, locus YBR021W, strain FUR4, active compounds read low 1 | [1] 0.997 | S. cerevisiae deletion strains, locus YCL029C, strain bik1, active compounds read low 1.01 | S. cerevisiae deletion strains, locus YDL035C, strain GPR1, active compounds read low 0.994 | S. cerevisiae deletion strains, locus YDL074C, strain BRE1, active compounds read low 1.03 | [2] 1.01 | S. cerevisiae deletion strains, locus YDL134C, strain PPH21, active compounds read low 1.01 | S. cerevisiae deletion strains, locus YDL185W, strain tfp1, active compounds read low 1.02 | S. cerevisiae deletion strains, locus YDL192W, strain arf1, active compounds read low 1.01 | S. cerevisiae deletion strains, locus YDR101C, strain arx1, active compounds read low 1.01 | S. cerevisiae deletion strains, locus YDR162C, strain NBP2, active compounds read low 1.01 | S. cerevisiae deletion strains, locus YDR318W, strain mcm21, active compounds read low 1.02 | S. cerevisiae deletion strains, locus YDR388W, active compounds read low 1.02 | S. cerevisiae deletion strains, locus YDR502C, strain sam2, active compounds read low 1.03 | S. cerevisiae deletion strains, locus YER110C, active compounds read low 1.01 | S. cerevisiae deletion strains, locus YER155C, strain BEM2, active compounds read low 1 | S. cerevisiae deletion strains, locus YER167W, strain BCK2, active compounds read low 0.994 | S. cerevisiae deletion strains, locus YGL078C, strain dbp3, active compounds read low 1.03 | S. cerevisiae deletion strains, locus YGL086W, strain mad1, active compounds read low 1.01 | S. cerevisiae deletion strains, locus YGL248W, strain PDE1, active compounds read low 1 | S. cerevisiae deletion strains, locus YGR135W, strain pre9, active compounds read low 1.03 | S. cerevisiae deletion strains, locus YGR252W, strain gcn5, active compounds read low 1.02 | S. cerevisiae deletion strains, locus YHR079C, strain IRE1 (second series), active compounds read low 1.03 | S. cerevisiae deletion strains, locus YHR094C, strain hxt1, active compounds read low 1.03 | S. cerevisiae deletion strains, locus YHR129C, strain ARP1, active compounds read low 1 | S. cerevisiae deletion strains, locus YHR200W, strain rpn10, active compounds read low 1.02 | S. cerevisiae deletion strains, locus YIL066C, strain RNR3, active compounds read low 0.997 | S. cerevisiae deletion strains, locus YIL073C, strain SPO22, active compounds read low 1.05 | S. cerevisiae deletion strains, locus YIL125W, strain kgd1, active compounds read low 1.01 | S. cerevisiae deletion strains, locus YIR030C, strain dcg1, active compounds read low 1.02 | S. cerevisiae deletion strains, locus YJL095W, strain BCK1, active compounds read low 1.03 | S. cerevisiae deletion strains, locus YJL134W, strain LCB3, active compounds read low 1.01 | S. cerevisiae deletion strains, locus YJL168C, strain set2, active compounds read low 1.02 | S. cerevisiae deletion strains, locus YJL187C, strain SWE1 (second series), active compounds read low 1.02 | [3] 0.983 | [4] 1.02 | S. cerevisiae deletion strains, locus YKL009W, strain mrt4, active compounds read low 1 | S. cerevisiae deletion strains, locus YKL068W, active compounds read low 1.01 | S. cerevisiae deletion strains, locus YKL085W, strain MDH1 (second series), active compounds read low 0.996 | S. cerevisiae deletion strains, locus YKL085W, strain MDH1, active compounds read low 0.996 | S. cerevisiae deletion strains, locus YKL190W, strain CNB1, active compounds read low 1 | S. cerevisiae deletion strains, locus YKR001C, strain vps1, active compounds read low 1.03 | [5] 1 | S. cerevisiae deletion strains, locus YLR058C, strain SHM2, active compounds read low 1 | S. cerevisiae deletion strains, locus YLR102C, strain apc9, active compounds read low 1.01 | [6] 0.97 | S. cerevisiae deletion strains, locus YLR268W, strain sec22, active compounds read low 1.02 | S. cerevisiae deletion strains, locus YLR342W, strain FKS1 (second series), active compounds read low 0.998 | S. cerevisiae deletion strains, locus YLR371W, strain rom2, active compounds read low 1.02 | S. cerevisiae deletion strains, locus YLR418C, strain cdc73, active compounds read low 1.05 | S. cerevisiae deletion strains, locus YML016C, strain PPZ1, active compounds read low 0.999 | S. cerevisiae deletion strains, locus YML032C, strain rad52, active compounds read low 1.02 | S. cerevisiae deletion strains, locus YML124C, strain tub3, active compounds read low 1.01 | S. cerevisiae deletion strains, locus YMR078C, strain ctf18, active compounds read low 1.01 | S. cerevisiae deletion strains, locus YMR223W, strain ubp8, active compounds read low 1.02 | [7] 0.998 | S. cerevisiae deletion strains, locus YNL067W, strain RPL9B, active compounds read low 1.02 | S. cerevisiae deletion strains, locus YNL128W, strain TEP1, active compounds read low 1 | S. cerevisiae deletion strains, locus YNL233W, strain BNI4, active compounds read low 1.05 | S. cerevisiae deletion strains, locus YNL250W, strain rad50, active compounds read low 1.01 | S. cerevisiae deletion strains, locus YNL271C, strain bni1, active compounds read low 1.02 | S. cerevisiae deletion strains, locus YNL298W, strain CLA4, active compounds read low 1.01 | S. cerevisiae deletion strains, locus YNL307C, strain MCK1, active compounds read low 1.01 | S. cerevisiae deletion strains, locus YNR052C, strain pop2, active compounds read low 1.03 | S. cerevisiae deletion strains, locus YOL006C, strain TOP1, active compounds read low 0.976 | S. cerevisiae deletion strains, locus YOL012C, strain htz1 1.07 | S. cerevisiae deletion strains, locus YOL147C, strain pex11, active compounds read low 1.01 | S. cerevisiae deletion strains, locus YOR061W, strain CKA2, active compounds read low 1 | S. cerevisiae deletion strains, locus YOR069W, strain VPS5, active compounds read low 1 | S. cerevisiae deletion strains, locus YOR136W, strain idh2, active compounds read low 1.01 | S. cerevisiae deletion strains, locus YOR144C, strain elg1, active compounds read low 1.01 | S. cerevisiae deletion strains, locus YOR184W, strain ser1, active compounds read low 1 | S. cerevisiae deletion strains, locus YOR316C, strain cot1, active compounds read low 1.01 | S. cerevisiae deletion strains, locus YPR119W, strain clb2, active compounds read low 1.02 | S. cerevisiae deletion strains, locus YPR141C, strain kar3, active compounds read low 1.02 | S. cerevisiae deletion strains, locus YPR163C, strain tif3, active compounds read low 1.01 | S. cerevisiae deletion strains, locus YPR167C, strain met16, active compounds read low 1.02 | S. cerevisiae deletion strains, strain wtn01, active compounds read low 0.994
